# Data taken from paper PMC7862700, “An all-to-all approach to the identification of sequence-specific readers for epigenetic DNA modifications on cytosine”.
# Legend:
# Test in all cases: DAPPL (digital affinity profiling via proximity ligation, sequencing); 10 mM Tris-HCl pH 7.5, 50 mM NaCl, 1 mM DTT, 4% glycerol, room temperature, 30 min; GST-TFs on glutathione beads, 16-mer random dsDNA library, 0.1% formaldehyde crosslink after washing; high values mean tight binding
# [1] = biological target: T1, FEV (Homo sapiens, UniProt Q99581 1-238); conditions: protein: recombinant; tags: N-terminal GST; dsDNA, one strand shown
# T1 sequence: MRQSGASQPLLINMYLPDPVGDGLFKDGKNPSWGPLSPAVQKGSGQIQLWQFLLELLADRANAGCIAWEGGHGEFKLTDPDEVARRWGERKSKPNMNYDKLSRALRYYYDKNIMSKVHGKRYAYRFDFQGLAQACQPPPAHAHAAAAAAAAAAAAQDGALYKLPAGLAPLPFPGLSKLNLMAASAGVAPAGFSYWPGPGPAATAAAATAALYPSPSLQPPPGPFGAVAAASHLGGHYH
# Outline: (§1)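 Human transcription factors fused to GST were expressed in yeast, captured on glutathione beads, given DNA barcodes and pooled with a GST-only negative control. Pools were incubated with 200 nmole of a 16-mer random double-stranded DNA library in Tris/NaCl/DTT/glycerol buffer at room temperature for 30 min. They were then washed, crosslinked with 0.1% formaldehyde, proximity-ligated (BsaI/T4 ligase, 1 h, 37 °C), PCR-amplified and sequenced on an Illumina NextSeq500. Binding signal is each 6-mer's read frequency for a factor divided by its frequency for the GST control.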
# [2] = biological target: ETV5 (Homo sapiens, UniProt P41161 1-510); conditions: protein: recombinant; tags: N-terminal GST; dsDNA, one strand shown
# Sequence of ETV5 (P41161 whole entry): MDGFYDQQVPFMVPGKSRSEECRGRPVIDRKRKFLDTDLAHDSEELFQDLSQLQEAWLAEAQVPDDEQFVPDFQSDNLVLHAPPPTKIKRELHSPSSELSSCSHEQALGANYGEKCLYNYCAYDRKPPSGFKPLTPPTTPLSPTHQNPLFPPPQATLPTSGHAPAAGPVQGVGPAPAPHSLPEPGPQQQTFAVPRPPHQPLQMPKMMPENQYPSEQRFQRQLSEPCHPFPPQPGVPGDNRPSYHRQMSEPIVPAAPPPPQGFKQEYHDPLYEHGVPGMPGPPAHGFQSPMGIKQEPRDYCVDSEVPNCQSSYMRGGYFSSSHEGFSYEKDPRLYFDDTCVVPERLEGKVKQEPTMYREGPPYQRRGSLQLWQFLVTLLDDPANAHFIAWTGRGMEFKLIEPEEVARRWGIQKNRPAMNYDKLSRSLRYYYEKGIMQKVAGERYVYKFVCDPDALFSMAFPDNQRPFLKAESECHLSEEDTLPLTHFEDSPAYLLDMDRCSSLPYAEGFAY
# Outline: as §1
# [3] = biological target: HSF1 (Homo sapiens, UniProt Q00613 1-529); conditions: protein: recombinant; tags: N-terminal GST; chain copies: 3; dsDNA, one strand shown
# Sequence of HSF1 (Q00613 whole entry): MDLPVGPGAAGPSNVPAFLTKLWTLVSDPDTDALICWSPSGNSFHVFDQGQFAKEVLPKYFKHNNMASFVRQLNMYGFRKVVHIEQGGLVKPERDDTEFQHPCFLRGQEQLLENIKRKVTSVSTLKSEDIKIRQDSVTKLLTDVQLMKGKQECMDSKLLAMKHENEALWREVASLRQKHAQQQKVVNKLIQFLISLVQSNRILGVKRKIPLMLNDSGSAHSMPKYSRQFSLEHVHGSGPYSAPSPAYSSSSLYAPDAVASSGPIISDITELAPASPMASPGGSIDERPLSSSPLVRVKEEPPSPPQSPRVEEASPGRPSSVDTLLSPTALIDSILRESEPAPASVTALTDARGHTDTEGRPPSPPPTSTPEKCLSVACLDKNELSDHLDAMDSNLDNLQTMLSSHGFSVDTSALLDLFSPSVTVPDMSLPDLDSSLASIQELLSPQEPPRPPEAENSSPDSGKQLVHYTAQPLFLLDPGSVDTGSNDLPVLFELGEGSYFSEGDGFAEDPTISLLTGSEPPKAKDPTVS
# Outline: as §1
# [4] = biological target: T2, SPIC (Homo sapiens, UniProt Q8N5J4 1-248); conditions: protein: recombinant; tags: N-terminal GST; dsDNA, one strand shown
# T2 sequence: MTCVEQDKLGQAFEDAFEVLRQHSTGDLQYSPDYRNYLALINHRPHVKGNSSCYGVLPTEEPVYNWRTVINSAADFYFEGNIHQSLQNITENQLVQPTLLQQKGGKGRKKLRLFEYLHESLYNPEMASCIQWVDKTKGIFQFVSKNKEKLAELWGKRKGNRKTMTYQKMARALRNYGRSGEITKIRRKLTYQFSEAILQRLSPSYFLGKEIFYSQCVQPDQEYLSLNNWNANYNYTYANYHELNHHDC
# Outline: as §1
# [5] = biological target: ELF4 (Homo sapiens, UniProt Q99607 1-663); conditions: protein: recombinant; tags: N-terminal GST; dsDNA, one strand shown
# Sequence of ELF4 (Q99607 whole entry): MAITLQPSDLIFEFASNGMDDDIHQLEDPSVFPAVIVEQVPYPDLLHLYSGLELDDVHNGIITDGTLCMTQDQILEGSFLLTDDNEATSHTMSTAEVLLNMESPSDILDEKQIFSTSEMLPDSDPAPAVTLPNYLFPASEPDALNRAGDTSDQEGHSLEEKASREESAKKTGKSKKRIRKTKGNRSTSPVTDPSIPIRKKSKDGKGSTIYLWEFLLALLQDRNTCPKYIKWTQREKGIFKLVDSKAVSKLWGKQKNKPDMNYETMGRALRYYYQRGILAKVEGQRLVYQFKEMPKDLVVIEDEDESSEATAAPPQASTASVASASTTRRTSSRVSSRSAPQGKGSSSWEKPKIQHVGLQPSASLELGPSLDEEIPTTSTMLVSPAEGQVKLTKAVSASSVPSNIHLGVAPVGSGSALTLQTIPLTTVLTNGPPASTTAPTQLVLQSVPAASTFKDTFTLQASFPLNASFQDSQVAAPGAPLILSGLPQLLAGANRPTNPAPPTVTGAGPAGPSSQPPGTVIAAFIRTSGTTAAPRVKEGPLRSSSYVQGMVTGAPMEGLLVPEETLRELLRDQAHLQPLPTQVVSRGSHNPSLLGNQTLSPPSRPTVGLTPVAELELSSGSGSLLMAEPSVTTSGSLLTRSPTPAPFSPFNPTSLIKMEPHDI
# Outline: as §1
# [6] = biological target: T3, ELK4 (Homo sapiens, UniProt P28324-2 1-405); conditions: protein: recombinant; tags: N-terminal GST; dsDNA, one strand shown
# T3 sequence: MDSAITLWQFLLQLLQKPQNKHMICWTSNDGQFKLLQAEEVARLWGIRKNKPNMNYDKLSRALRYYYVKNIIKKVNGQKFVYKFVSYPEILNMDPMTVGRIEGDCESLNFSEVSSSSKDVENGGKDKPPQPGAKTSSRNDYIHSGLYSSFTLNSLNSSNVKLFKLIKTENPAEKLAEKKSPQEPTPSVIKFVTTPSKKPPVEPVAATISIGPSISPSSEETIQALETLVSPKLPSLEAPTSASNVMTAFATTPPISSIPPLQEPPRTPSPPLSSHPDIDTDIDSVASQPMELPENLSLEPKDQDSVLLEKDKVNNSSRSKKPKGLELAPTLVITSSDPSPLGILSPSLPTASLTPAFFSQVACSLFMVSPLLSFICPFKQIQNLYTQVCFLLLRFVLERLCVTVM
# Outline: as §1
# [7] = biological target: T4, ETV2 (Homo sapiens, UniProt O00321 1-342); conditions: protein: recombinant; tags: N-terminal GST; dsDNA, one strand shown
# T4 sequence: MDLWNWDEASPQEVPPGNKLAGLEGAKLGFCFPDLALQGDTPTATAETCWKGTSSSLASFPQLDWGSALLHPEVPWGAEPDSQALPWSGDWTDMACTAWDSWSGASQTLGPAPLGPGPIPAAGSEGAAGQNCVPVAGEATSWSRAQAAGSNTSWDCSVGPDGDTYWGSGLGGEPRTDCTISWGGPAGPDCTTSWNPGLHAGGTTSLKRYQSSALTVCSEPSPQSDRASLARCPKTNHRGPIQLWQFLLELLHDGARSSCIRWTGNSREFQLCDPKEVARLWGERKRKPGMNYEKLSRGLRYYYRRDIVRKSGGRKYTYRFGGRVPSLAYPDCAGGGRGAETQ
# Outline: as §1
# [8] = biological target: T5, ELF3 (Homo sapiens, UniProt P78545 1-371); conditions: protein: recombinant; tags: N-terminal GST; dsDNA, one strand shown
# T5 sequence: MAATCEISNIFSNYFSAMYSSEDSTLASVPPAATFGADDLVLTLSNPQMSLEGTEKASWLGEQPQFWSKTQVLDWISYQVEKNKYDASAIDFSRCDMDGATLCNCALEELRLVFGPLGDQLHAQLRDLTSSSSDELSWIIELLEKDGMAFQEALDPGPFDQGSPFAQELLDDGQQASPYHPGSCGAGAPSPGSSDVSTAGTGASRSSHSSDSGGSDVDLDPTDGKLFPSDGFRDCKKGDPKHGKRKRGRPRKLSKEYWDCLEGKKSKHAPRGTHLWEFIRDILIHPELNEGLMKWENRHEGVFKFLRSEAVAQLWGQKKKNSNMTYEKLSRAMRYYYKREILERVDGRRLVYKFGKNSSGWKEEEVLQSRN
# Outline: as §1
# [9] = biological target: CRX (Homo sapiens, UniProt O43186 1-299); conditions: protein: recombinant; tags: N-terminal GST; dsDNA, one strand shown
# Sequence of CRX (O43186 whole entry): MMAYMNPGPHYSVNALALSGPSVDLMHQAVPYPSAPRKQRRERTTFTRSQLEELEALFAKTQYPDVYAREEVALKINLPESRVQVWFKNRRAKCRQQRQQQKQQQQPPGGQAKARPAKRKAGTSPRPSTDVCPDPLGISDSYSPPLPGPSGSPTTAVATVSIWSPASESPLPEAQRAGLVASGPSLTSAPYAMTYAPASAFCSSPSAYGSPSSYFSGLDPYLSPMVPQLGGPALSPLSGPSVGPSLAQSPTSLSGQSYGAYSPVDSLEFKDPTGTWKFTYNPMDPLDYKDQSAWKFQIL
# Outline: as §1
# [10] = biological target: ETV1 (Homo sapiens, UniProt P50549 1-477); conditions: protein: recombinant; tags: N-terminal GST; dsDNA, one strand shown
# Sequence of ETV1 (P50549 whole entry): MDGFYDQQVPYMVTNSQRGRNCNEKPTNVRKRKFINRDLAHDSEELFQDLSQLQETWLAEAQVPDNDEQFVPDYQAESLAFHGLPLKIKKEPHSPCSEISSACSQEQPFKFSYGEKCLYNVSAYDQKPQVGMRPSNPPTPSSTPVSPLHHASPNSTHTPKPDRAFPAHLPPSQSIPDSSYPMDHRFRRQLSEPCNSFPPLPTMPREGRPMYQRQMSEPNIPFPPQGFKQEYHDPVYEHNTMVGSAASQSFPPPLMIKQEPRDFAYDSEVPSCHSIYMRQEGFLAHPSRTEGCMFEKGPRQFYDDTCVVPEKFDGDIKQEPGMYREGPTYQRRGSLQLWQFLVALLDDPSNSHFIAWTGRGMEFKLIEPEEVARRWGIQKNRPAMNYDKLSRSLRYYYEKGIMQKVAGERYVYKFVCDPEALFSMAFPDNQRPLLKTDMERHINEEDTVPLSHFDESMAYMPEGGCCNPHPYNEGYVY
# Outline: as §1
# [11] = biological target: T6, ERF (Homo sapiens, UniProt P50548 1-548); conditions: protein: recombinant; tags: N-terminal GST; dsDNA, one strand shown
# T6 sequence: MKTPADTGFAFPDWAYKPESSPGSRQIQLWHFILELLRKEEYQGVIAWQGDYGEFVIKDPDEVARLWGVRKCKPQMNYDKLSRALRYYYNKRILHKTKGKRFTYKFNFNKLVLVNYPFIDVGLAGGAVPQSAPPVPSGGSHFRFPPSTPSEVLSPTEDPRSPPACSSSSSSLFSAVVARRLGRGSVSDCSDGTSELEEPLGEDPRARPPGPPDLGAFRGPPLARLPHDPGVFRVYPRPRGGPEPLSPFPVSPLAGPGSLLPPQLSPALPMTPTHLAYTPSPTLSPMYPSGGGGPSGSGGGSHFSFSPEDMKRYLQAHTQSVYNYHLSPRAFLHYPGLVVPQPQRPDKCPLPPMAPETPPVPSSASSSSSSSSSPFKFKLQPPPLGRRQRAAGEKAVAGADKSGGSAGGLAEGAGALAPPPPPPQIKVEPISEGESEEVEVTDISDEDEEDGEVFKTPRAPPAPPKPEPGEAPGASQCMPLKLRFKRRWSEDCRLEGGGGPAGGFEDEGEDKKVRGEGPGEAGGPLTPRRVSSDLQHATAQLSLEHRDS
# Outline: as §1
# [12] = biological target: T7, ETV3L (Homo sapiens, UniProt Q6ZN32 1-361); conditions: protein: recombinant; tags: N-terminal GST; dsDNA, one strand shown
# T7 sequence: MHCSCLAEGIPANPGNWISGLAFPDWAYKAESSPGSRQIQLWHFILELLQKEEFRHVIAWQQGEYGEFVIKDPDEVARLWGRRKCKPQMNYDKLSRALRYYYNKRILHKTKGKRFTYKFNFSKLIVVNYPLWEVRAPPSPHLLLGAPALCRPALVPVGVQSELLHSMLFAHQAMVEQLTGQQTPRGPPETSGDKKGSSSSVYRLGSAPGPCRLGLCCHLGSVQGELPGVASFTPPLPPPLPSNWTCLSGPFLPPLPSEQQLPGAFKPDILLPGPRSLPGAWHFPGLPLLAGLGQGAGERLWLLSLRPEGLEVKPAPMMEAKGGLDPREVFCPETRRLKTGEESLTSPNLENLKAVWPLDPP
# Outline: as §1
# [13] = biological target: T8, ETS2 (Homo sapiens, UniProt P15036 1-469); conditions: protein: recombinant; tags: N-terminal GST; dsDNA, one strand shown
# T8 sequence: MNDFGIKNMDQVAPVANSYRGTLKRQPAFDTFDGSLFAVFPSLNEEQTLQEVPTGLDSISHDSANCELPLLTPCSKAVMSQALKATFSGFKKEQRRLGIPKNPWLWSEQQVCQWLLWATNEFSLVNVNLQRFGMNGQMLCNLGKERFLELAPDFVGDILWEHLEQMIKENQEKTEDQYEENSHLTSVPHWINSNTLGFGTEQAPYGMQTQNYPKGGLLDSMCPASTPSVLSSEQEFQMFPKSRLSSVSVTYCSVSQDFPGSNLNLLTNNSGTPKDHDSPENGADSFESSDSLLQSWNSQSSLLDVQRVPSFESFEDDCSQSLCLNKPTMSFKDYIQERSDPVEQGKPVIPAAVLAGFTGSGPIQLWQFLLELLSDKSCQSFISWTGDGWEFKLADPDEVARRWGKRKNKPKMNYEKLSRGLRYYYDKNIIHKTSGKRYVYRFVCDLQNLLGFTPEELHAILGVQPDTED
# Outline: as §1
# [14] = biological target: T9, SPDEF (Homo sapiens, UniProt O95238 1-335); conditions: protein: recombinant; tags: N-terminal GST; dsDNA, one strand shown
# T9 sequence: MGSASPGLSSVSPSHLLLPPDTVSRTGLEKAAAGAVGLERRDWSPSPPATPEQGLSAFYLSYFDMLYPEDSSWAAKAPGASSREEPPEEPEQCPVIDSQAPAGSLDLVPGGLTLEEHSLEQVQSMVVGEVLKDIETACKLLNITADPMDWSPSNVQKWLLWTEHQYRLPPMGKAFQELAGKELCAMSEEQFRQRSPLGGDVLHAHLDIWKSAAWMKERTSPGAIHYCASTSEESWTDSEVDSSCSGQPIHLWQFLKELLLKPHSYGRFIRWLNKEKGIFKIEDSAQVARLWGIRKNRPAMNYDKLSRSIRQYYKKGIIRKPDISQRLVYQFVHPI
# Outline: as §1
# [15] = biological target: T10, ETV7 (Homo sapiens, UniProt Q9Y603 1-341); conditions: protein: recombinant; tags: N-terminal GST; dsDNA, one strand shown
# T10 sequence: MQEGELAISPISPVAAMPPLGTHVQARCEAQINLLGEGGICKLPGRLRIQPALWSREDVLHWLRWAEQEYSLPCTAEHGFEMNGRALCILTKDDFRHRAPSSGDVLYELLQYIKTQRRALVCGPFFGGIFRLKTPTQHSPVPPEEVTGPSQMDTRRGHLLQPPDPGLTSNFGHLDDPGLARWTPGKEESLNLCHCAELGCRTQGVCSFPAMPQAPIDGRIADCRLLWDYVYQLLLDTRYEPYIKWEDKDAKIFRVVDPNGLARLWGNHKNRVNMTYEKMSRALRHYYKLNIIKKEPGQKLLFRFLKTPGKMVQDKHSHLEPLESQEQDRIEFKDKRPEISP
# Outline: as §1
# [16] = biological target: T11, ELF5 (Homo sapiens, UniProt Q9UKW6-2 1-255); conditions: protein: recombinant; tags: N-terminal GST; dsDNA, one strand shown
# T11 sequence: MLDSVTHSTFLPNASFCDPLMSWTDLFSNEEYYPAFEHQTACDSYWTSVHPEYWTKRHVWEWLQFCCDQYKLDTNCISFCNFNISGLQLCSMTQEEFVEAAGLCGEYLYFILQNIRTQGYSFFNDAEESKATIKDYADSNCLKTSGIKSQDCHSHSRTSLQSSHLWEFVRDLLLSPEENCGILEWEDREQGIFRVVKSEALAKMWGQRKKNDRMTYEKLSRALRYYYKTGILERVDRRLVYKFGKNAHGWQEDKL
# Outline: as §1
# [17] = biological target: T12, ETV3 (Homo sapiens, UniProt P41162-2 1-143); conditions: protein: recombinant; tags: N-terminal GST; dsDNA, one strand shown
# T12 sequence: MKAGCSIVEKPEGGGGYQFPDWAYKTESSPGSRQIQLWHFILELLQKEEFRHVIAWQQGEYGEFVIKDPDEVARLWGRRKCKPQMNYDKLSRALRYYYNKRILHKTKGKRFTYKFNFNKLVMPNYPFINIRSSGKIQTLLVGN
# Outline: as §1
sequence,measurement,setting,value
CTAACC,binding signal,[1],"1.16 fold enrichment (6-mer frequency, TF over GST control)"
same,binding signal,[2],"1.19 fold enrichment (6-mer frequency, TF over GST control)"
same,binding signal,[3],"1.05 fold enrichment (6-mer frequency, TF over GST control)"
same,binding signal,[4],"1.08 fold enrichment (6-mer frequency, TF over GST control)"
same,binding signal,[5],"1.2 fold enrichment (6-mer frequency, TF over GST control)"
same,binding signal,[6],"1 fold enrichment (6-mer frequency, TF over GST control)"
same,binding signal,[7],"1.11 fold enrichment (6-mer frequency, TF over GST control)"
same,binding signal,[8],"1.27 fold enrichment (6-mer frequency, TF over GST control)"
same,binding signal,[9],"1.09 fold enrichment (6-mer frequency, TF over GST control)"
same,binding signal,[10],"1.16 fold enrichment (6-mer frequency, TF over GST control)"
same,binding signal,[11],"1.17 fold enrichment (6-mer frequency, TF over GST control)"
same,binding signal,[12],"1.2 fold enrichment (6-mer frequency, TF over GST control)"
same,binding signal,[13],"1.15 fold enrichment (6-mer frequency, TF over GST control)"
same,binding signal,[14],"1.09 fold enrichment (6-mer frequency, TF over GST control)"
same,binding signal,[15],"1.04 fold enrichment (6-mer frequency, TF over GST control)"
same,binding signal,[16],"1.14 fold enrichment (6-mer frequency, TF over GST control)"
same,binding signal,[17],"1.16 fold enrichment (6-mer frequency, TF over GST control)"
